Screening data deposited in PubChem by several laboratories.
Only some compounds are listed: those with a hit (about 2.4% of all), similar ones and a draw of the others.
CRFR2-BP antag: antagonists of CRF-binding protein/CRF-R2 receptor complex. HEK293 CRF-R2/CRF-BP, CRF-induced calcium fluorescence. inhibition, % at 11.8 µM. 350,000 tested, 0.59% active;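 active = inhibition of the ligand-induced calcium signal above about 50% at the single tested concentration, limit read from the data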
TMEM16A inh: mouse TMEM16A channel inhibition, primary screen. 310,000 tested, 1.2% active. Q8BHY3. AID 588511. HEK293 TMEM16A/YFP iodide influx fluorescence, ionomycin. normalized B-score (activity score, 25-100; higher = stronger inhibition) at 10 µM;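 active = ratio plate-corrected score three or more library SD toward inhibition, starting fluorescence score within five deviations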;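 note: score derived from kinetic fluorescence span divided by baseline fluorescence per well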
Target sequence (Q8BHY3 whole entry, looked up): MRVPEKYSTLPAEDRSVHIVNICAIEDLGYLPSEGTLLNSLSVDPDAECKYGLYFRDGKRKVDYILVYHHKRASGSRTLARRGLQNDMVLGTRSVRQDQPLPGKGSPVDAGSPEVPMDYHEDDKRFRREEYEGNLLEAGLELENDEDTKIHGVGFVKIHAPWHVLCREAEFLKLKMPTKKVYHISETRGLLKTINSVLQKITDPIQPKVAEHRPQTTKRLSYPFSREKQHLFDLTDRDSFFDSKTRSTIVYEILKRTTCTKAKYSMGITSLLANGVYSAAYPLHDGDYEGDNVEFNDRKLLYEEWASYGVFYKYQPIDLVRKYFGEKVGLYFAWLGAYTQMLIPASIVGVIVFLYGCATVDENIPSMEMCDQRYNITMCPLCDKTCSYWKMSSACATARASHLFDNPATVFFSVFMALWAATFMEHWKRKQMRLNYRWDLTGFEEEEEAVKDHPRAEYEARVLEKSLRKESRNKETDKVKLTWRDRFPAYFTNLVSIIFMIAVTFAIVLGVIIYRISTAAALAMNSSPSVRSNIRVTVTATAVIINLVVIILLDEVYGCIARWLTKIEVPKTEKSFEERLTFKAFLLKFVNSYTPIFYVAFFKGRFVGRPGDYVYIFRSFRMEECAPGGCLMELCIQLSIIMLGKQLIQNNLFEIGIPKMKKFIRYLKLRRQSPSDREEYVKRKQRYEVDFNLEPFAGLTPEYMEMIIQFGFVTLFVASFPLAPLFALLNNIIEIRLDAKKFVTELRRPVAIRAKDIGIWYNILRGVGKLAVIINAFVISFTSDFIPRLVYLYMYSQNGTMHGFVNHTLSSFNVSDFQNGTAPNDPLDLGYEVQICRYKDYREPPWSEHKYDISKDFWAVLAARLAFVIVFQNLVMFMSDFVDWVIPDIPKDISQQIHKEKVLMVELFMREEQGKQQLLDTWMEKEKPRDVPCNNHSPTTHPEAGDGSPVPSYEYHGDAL
CRFR2-BP ag: CRF-BP/CRF-R2 complex agonism | activation, % at 13.2 µM | HEK293 CRF-R2/CRF-BP, calcium dye fluorescence (FLIPR); percent of saturating CRF peptide response | 350,000 tested, 0.46% active;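 active = activation of at least 50%, plus an integration ratio under a set limit after plate pattern correction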
Cardiac RTF inh: cardiac RTF calcium desensitization | P19429+P45379 | IANBD-labeled cardiac RTF, Ca2+ fluorescence | inhibition, % at 7.15 µM | 340,000 tested, 0.12% active;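 active = inhibition above the mean inhibition of all tested compounds plus 3 SD, cut at about 17% in these data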;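 note: assay run at fixed EC70 calcium of 1.6 mM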
TMEM16A act: activates or potentiates the mouse TMEM16A chloride channel. AID 623877. B-score at 10 µM. Q8BHY3. 340,000 tested, 0.3% active. HEK293 TMEM16A/YFP-H148Q/I152L, iodide quench fluorescence; active compounds read low;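 active = fluorescence-ratio B-score plate-corrected deviation score at least 3 library SD below zero, with starting fluorescence score within 5 deviations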;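 note: channel opened by trigger with iodide after compound preincubation; score built on the fluorescence ratio of max minus min over baseline; more negative score means more quench and so TMEM16A activation or potentiation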
cardiac RTF act: cardiac RTF calcium sensitization. 340,000 tested, 0.24% active. P19429+P45379. activation, % at 7.2 µM. IANBD-labeled TnC RTF fluorescence at EC20 calcium; 0% EC20 calcium, 100% full calcium. AID 493008;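 active = activation above the mean over all tested compounds plus 3 SD, cut at about 30% in these data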;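 note: rise in fluorescence read as greater calcium sensitivity of cardiac thin filaments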
Large screens that a line does not name were inactive.

O=C(N/N=C\c1c(O)ccc2ccccc12)c1ccc(Cn2cccn2)o1	none
N#Cc1c2nc3ccccc3nc2n2cc(NC(=O)c3ccc(F)cc3)ccc12	CRFR2-BP ag 55 (no result: TMEM16A inh)
CCn1c2ccccc2c2cc(CNCc3ccc(OC)cc3OC)ccc21	TMEM16A inh 100
COc1ccc(N2CCN(c3nc4ccc(C)cn4c(=O)c3C=O)CC2)cc1	none
Cc1ccc(S(=O)(=O)c2cc3ccccc3oc2=O)cc1	none
CC1CCN(c2ccc(C(=O)NCc3ccco3)cc2[N+](=O)[O-])CC1	none
O=C1Nc2ccccc2C(=O)N2[C@H](c3ccccc3)[C@@H]3C(=O)N(Cc4ccccc4)C(=O)[C@@H]3[C@H]12	none
CSc1nnc(-c2sc(-c3ccccc3)nc2C)n1C	CRFR2-BP antag 55
CCc1ccc(OCC(=O)Nc2ccc3[nH]ncc3c2)cc1	none
Cc1ccc(NC(=O)C2CCN(S(=O)(=O)c3ccc4c(c3)CC(C)N4C(=O)C3CCC3)CC2)nc1 (stereo not drawn)	none
OC(COc1ccccc1)CN(Cc1ccccc1)CC(O)COc1ccccc1 (stereo not drawn)	none
CC(OC(=O)c1c2c(nc3ccccc13)/C(=C\c1ccc3c(c1)OCO3)CCC2)C(=O)Nc1ccc(S(N)(=O)=O)cc1 (stereo not drawn)	CRFR2-BP ag 314, cardiac RTF act 115 (no result: TMEM16A inh)
COC(=O)c1ccc(COc2ccc(CNCc3ccc(Cl)cc3)cc2)cc1	none (no result: TMEM16A act)
COc1ccccc1CN1C[C@@H]2C[C@@H](c3ccc(C)cc3)N3CCC[C@@]23C1=O	none
CN1C(=O)NC(c2ccccc2[N+](=O)[O-])C2=C1CCCC2=O (stereo not drawn)	cardiac RTF act 38
CCCc1cc(=O)[nH]c(SCC(=O)N(CCC#N)c2ccc3c(c2)OCCO3)n1	CRFR2-BP antag 98 (no result: TMEM16A inh)
CCCCCc1nc2sc3c(c2c(=O)n1NC(=O)c1ccc([N+](=O)[O-])cc1)CC(C)(C)OC3	TMEM16A inh 25
COc1cc(/C=N/NC(=O)c2ccoc2C)cc(OC)c1OC	none
CCC1CCCCN1S(=O)(=O)c1ccc(S(=O)(=O)N(Cc2cccs2)C2CC2)cc1 (stereo not drawn)	TMEM16A act -16
COc1ccccc1NC(=O)CSc1nnnn1-c1ccc2c(c1)OCO2	TMEM16A act -7.5
CCc1ccccc1-n1c(SCC(=O)NC)nnc1-c1ccco1	none
Cc1cc2nc3s/c(=C/c4ccc(-c5ccccc5C(=O)O)o4)c(=O)n3c2cc1C	CRFR2-BP ag 141
O=C(CSc1nnc(Cc2ccccc2)o1)Nc1ccc(Br)cn1	none
O=C(Nc1sc(-c2ccccc2)cc1C(=O)O)c1ccccc1	CRFR2-BP antag 52.4
CN1C(=O)/C(=C/c2cn(CC(=O)NCc3ccco3)c3ccccc23)NC1=S	none (no result: CRFR2-BP antag, CRFR2-BP ag, Cardiac RTF inh, TMEM16A act, cardiac RTF act)
Cc1nc(SCC(=O)N(C)Cc2ccco2)c2c(C)c(C)sc2n1	none
Cc1ccc(C(=O)N2CCN(c3ncccn3)CC2)cc1	none
CC1CC(C)CN(C2CCCCC2NS(=O)(=O)c2ccc(Cl)cc2)C1 (stereo not drawn)	CRFR2-BP ag 55
O=C(NCc1cccc(Cl)c1)c1cccc(S(=O)(=O)N2CCCC2)c1	CRFR2-BP ag 87 (no result: TMEM16A inh)
COc1ccc(S(=O)(=O)N2CCOC2CNC(=O)C(=O)NCCc2ccccc2)cc1C (stereo not drawn)	CRFR2-BP antag 139.6
O=C(Nc1cc(C(=O)N2CCCC2)ccc1N1CCCC1)c1ccccc1F	none
COc1cc(-c2noc(C)c2-c2ccc3[nH]ccc3c2)cc(OC)c1OC	none
CCOC(=O)Cc1c(C)nc2c(-c3ccc(Cl)cc3)c(C)nn2c1C	TMEM16A act -4.8
CCOC(=O)c1c(NC(=O)C(C)Sc2cccc[n+]2[O-])sc2c1CCN(Cc1ccccc1)C2 (stereo not drawn)	CRFR2-BP ag 51
CS(=O)(=O)N(CC(=O)NC1CC1)C1CCCCC1	none
Cc1cc(Cl)ccc1OCC(=O)Nc1ccncc1	TMEM16A inh 25
CC(C)N1CCc2c(sc(NC(=O)c3ccc(S(=O)(=O)N4CCOCC4)cc3)c2C#N)C1	CRFR2-BP ag 131
CCOC(=O)C1CCN(c2cc3c(cc2NC(=O)c2ccc(OC)c(OC)c2)n(C)c(=O)n3C)CC1	none
O=C(O)c1c(-c2ccccc2)c2oc3ccccc3c2[nH]c1=O	none
COc1ccc(NC(=O)CCC(=O)c2cc(C)sc2C)cc1	none (no result: TMEM16A inh)
Cn1c(O)c(/C=N/NC(=O)c2cc3ccccc3cc2O)c2ccccc21	CRFR2-BP ag 117, cardiac RTF act 40
